PubChem BioAssay AID504832 (National Center for Advancing Translational Sciences (NCATS), 2011)
Where “and” joins values, the source holds several entries; their conditions need not be identical. Identical values can stand only once. In all, about 310,000 compounds went through this assay and about 18,000 (5.8%) were called active. Inconclusive results (about 22%) are left out. The call rests on the fitted dose curve; in most records, active means well fitted inhibition curve with a large enough effect; inconclusive means small, poorly fitted or top-dose-only effect, or another doubt; inactive means no such curve, though single readings can be large or run the other way. The entries come from a sample that favours actives as a whole. The source holds several records for some structures; these can differ, active in one and inactive in another.

Test: Primary qHTS for delayed death inhibitors of the malarial parasite plastid, 48 hour incubation
Settings: P. falciparum luciferase growth in erythrocytes; series mostly up to 28.7 µM; activity change, negative = inhibition: at the top concentration
Outline: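 Parasite viability was followed by luminescence of a genomically integrated firefly luciferase. Cultures held 0.1% parasitemia at 2% hematocrit (final), incubated under 5% CO2 at 37 C.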
On the % scale 0 is the no-effect control and ±100 the full control effect; potency means the concentration at half of the fitted maximal effect.

| Structure (SMILES) | activity change, negative = inhibition | Potency |
| --- | --- | --- |
| CC(C)C1N=C2c3ccccc3N=C(SCC(=O)c3ccc(O)c(O)c3)N2C1=O (stereo not drawn) | – | 11.7 µM (active) |
| CN(C)CCSc1nc(N)c2c3c(sc2n1)COC(C)(C)C3 | -25.5% (inactive) | – |
| CC1CN(C(=O)CCC(=O)NC2CCN(Cc3ccccc3)CC2)c2ccccc2O1 (stereo not drawn) | -6.56% (inactive) | – |
| Nc1nc(NCc2ccccc2)n(-c2ccccc2)n1 | -9% (inactive) | – |
| Cc1ccc(C(=O)N(CC(=O)NC2CCCC2)c2ccc(F)cc2)s1 | -0.117% (inactive) | – |
| O=C1NC(c2cccc(Cl)c2)Nc2ccccc21 (stereo not drawn) | 34.8% (inactive) | – |
| CC(=O)c1cccc(NC(=O)c2cc(C)nn2-c2ccccc2)c1 | -2.83% [at 0.00184 µM] (inactive) | – |
| COc1ccc(C)cc1NC(=O)Nc1ccccc1SC | 2.04% (inactive) | – |
| Cc1ccc(S(=O)(=O)N[C@@H](Cc2ccccc2)C(=O)N2CCC(C(=O)N[C@H](C(=O)O)C(C)O)CC2)cc1 (stereo partly drawn) | 18.2% (inactive) | – |
| CC(C)CCNC(=O)C1CCCN(S(=O)(=O)c2ccc(F)cc2)C1 (stereo not drawn) | -11.9% (inactive) | – |
| O=C(NCCCN1CCOCC1)C1CCCN(S(=O)(=O)N2CCCCC2)C1 (stereo not drawn) | 22.9% (inactive) | – |
| C=CCn1c(CNS(=O)(=O)c2ccc(Br)cc2)nnc1SC | 68.4% (inactive) | – |
| CN(CC(=O)NCCc1ccc(F)cc1)CC(=O)Nc1ccc(F)c(F)c1F | -3.85% (inactive) | – |
| COc1ccc(/C=C2\SC(=S)N(CCC(=O)Nc3cccc(C(=O)O)c3)C2=O)cc1OC | 42.2% (inactive) | – |
| COc1ccc(OC)c(/C(C)=N\NC(=O)c2cc3cc(Cl)ccc3n2C)c1 | -1.37% (inactive) | – |
| COCCN(C(=O)CSCc1ccc(C)cc1)c1c(N)n(CC(C)C)c(=O)[nH]c1=O | -24.5% (inactive) | – |
| O=C(Cc1ccccc1Cl)N1CCN(c2ccccn2)CC1 | 2.94% (inactive) | – |
| CC(OC(=O)CCC(=O)c1ccccc1)C(=O)Nc1ccc(F)cc1 (stereo not drawn) | -0.871% (inactive) | – |
| CCCCNC(=O)c1onc(CSc2cccc(OC)c2)c1C(=O)O | 18.7% (inactive) | – |
| CCOC(=O)c1ccccc1NC(=O)COC(=O)CCC(=O)N1CCOCC1 | 46.9% (inactive) | – |
| O=CN1CCN(C(=O)c2ccc3c(c2)OCO3)CC1 | 12.7% (inactive) | – |
| C=CCn1c(N)cc(=O)nc1SCC(=O)Nc1cccc2ccccc12 | 1.48% (inactive) | – |
| COc1ccccc1N1CCN(C(=O)c2cc(-c3ccc(Cl)c(Cl)c3)on2)CC1 | -26% (inactive) | – |
| FC(F)(F)c1cnc(Oc2ccccc2-c2nnc(-c3ccc(Cl)cc3)o2)c(Cl)c1 | – | 4.15 µM (active) |
| CCOCc1c(C(=O)N2CCN(Cc3ccc(Br)s3)CC2)oc2ccccc12 | – | 13.1 µM (active) |
| O=C(CSc1ccc(-c2ccc(Br)cc2)nn1)NCC1CCCO1 (stereo not drawn) | -7.73% (inactive) | – |

| Structure (SMILES) | activity change, negative = inhibition | Potency |
| --- | --- | --- |
| OC(c1ccc(Cl)cc1)C(CN1CCOCC1)c1ccccc1 (stereo not drawn) | – | 2.33 µM (active) |
| Cc1cc(C)n(S(=O)(=O)c2cccc([N+](=O)[O-])c2)n1 | 0.663% (inactive) | – |
| NC(=O)NC(CC(=O)NNC(=O)c1ccccn1)c1ccc(Cl)cc1 (stereo not drawn) | -6.59% (inactive) | – |
| CCc1noc(C)c1C(=O)Nc1nc(-c2ccccc2)cs1 | 59% (inactive) | – |
| COC(=O)C1(C)NC(c2ccc(F)cc2)C2C(=O)N(c3ccccc3)C(=O)C21 (stereo not drawn) | -30.6% (inactive) | – |
| CCN(CC)CCCNC(=S)N(CCO)Cc1cc2cc3c(cc2[nH]c1=O)OCO3 | 26.3% (inactive) | – |
| CCc1nnc(NC(=O)C2CCN(C(=O)c3ccccc3C)CC2)s1 | -2.64% (inactive) | – |
| Cc1ccc(-n2ncc(C(=O)NC3CC3)c2C2CCN(C(=O)OC(C)(C)C)CC2)c(C)c1 | – | 10.4 µM (active) |
| CCn1c2ccccc2c2cc(NC(=O)COC(=O)c3ccccc3Br)ccc21 | 17% (inactive) | – |
| COC(=O)c1cn(C(=O)c2ccc(Cl)cc2)c2ccccc12 | 6.25% (inactive) | – |
| Cc1onc(-c2c(F)cccc2Cl)c1C(=O)N(C)CC(=O)Nc1cccc(F)c1 | -9.49% (inactive) | – |
| COC(c1ccccc1)(c1ccccc1)C(Oc1nc(C)cc(C)n1)C(=O)O (stereo not drawn) | – | inactive and 11.7 µM (active) |
| Cc1cc2c(c(=O)n1Cc1ccccc1)C1O[C@](CCCCN3C(=O)c4ccccc4C3=O)(Cc3ccccc31)O2 | – | 0.675 µM (active) |
| O=C(NNc1c2ccccc2nc2ccccc12)c1cc2ccccc2cc1O | – | 11.7 µM (active) |
| Nc1nonc1-n1nnc(C(=O)N/N=C/C2CCCCC2)c1-c1ccccc1 | 11.2% (inactive) | – |
| CC(=O)N(CC(O)CO)c1c(I)c(C(=O)NCC(O)CO)c(I)c(C(=O)NCC(O)CO)c1I (stereo not drawn) | – | inactive and 15.1 µM (active) |
| CSCc1nnc(NC(=O)c2ccc(S(=O)(=O)N3CCCCC3C)cc2)o1 (stereo not drawn) | -4.96% (inactive) | – |
| Cc1cccc(NS(=O)(=O)c2ccc([N+](=O)[O-])cc2)n1 | -2.21% (inactive) | – |
| COc1ccc(NC(=S)NCC2CCN(c3ccc(OC)cc3)C2)cc1 (stereo not drawn) | – | 11.7 µM (active) |
| O=C1CC(N2CCN(C(c3ccccc3)c3ccccc3)CC2)C(=O)N1 (stereo not drawn) | -29.3% (inactive) | – |
| COc1ccc(-c2cc(C(=O)NCCCN3CCOCC3)no2)cc1 | 1.35% (inactive) | – |
| COc1cccc(N2CCN(c3ccc4nnc(CCC(=O)N5CCN(C)CC5)n4n3)CC2)c1 | -14% (inactive) | – |
| Cc1cc(=O)oc2c1ccc1ccccc12 | -0.434% (inactive) | – |
| Cn1cccc1-c1nc2ccccc2n1C | 15.4% (inactive) | – |
| Nc1cccc(CCc2nc3ccccc3[nH]2)c1 | 68.8% (inactive) | – |
| Cc1csc(NC(=O)C2=COCCO2)n1 | 115% (inactive) | – |

| Structure (SMILES) | activity change, negative = inhibition | Potency |
| --- | --- | --- |
| O=C(OCc1ccc([N+](=O)[O-])cc1)C1CC(=O)N(Cc2ccccc2Cl)C1 (stereo not drawn) | 16.3% (inactive) | – |
| CCCN(CC(=O)Nc1ccccc1C)C(=O)c1ccc2[nH]c3c(c2c1)CC(C)CC3 (stereo not drawn) | – | 10.4 µM (active) |
| Nc1nc(SCC(=O)Nc2ccc(Cl)cc2C(F)(F)F)n[nH]1 | 10.1% (inactive) | – |
| COc1ccc(C2CC(c3ccccc3)=NN2C(=O)COC(=O)COc2ccccc2)cc1 (stereo not drawn) | -0.759% (inactive) | – |
| CCOc1cc(/C=C/C(=O)OCC(=O)NCCN2C(=O)CSC2=O)ccc1OCC(C)C | – | 14.7 µM (active) |
| CCc1cc(=O)oc2c(C)c(OCC(=O)NCCN3CCOCC3)ccc12 | 12.9% (inactive) | – |
| O=C(CN1CCc2cc3c(cc2C1)OCCCO3)Nc1ccccc1 | 3.97% (inactive) | – |
| CC(C)(C)c1cc(C(=O)NN)n(Cc2ccc(Cl)cc2Cl)n1 | – | 10.4 µM (active) |
| Cc1nc2c(c(=O)n1Cc1ccco1)c1nc3ccccc3nc1n2Cc1ccccc1 | – | 9.28 µM (active) |
| COC(=O)c1c(NC(=O)c2ccc(S(=O)(=O)N3CCOCC3)cc2)sc2c1CCN(C(C)C)C2 | – | 11.7 µM (active) |
| COc1cc(/C=N/NC(=O)c2ccoc2C)ccc1OCCN1CCCCC1 | -9.35% (inactive) | – |
| COc1cc(C(C)=O)ccc1OC(C)C(=O)Nc1ccc(S(=O)(=O)N2CCCC2)cc1 (stereo not drawn) | -18.1% (inactive) | – |
| O=C1NC(c2ccccc2)Oc2ccccc21 (stereo not drawn) | -9% (inactive) | – |
| COc1ccccc1CNS(=O)(=O)CC12CCC(CC1=O)C2(C)C (stereo not drawn) | 10.1% (inactive) | – |
| Cc1ccc(O)c(NC(=O)COc2cc(C)ccc2C)c1 | – | 2.94 µM (active) |
| O=C(c1cccc(S(=O)(=O)Nc2ccccc2Cl)c1)N1CCN(C(=O)c2ccco2)CC1 | -20.7% (inactive) | – |
| NC(=O)C(Cc1ccccc1)NC(=O)C12CC3CC(CC(C3)C1)C2 (stereo not drawn) | -3.22% (inactive) | – |
| COc1ccc(C(=O)NC(=S)NC2CCCCC2)cc1 | -27.2% (inactive) | – |
| COc1ccc(C2CC(c3cccs3)=NN2C(=O)CCC(=O)O)cc1OC (stereo not drawn) | -0.475% (inactive) | – |
| COc1ccc(CNC(=O)c2ccc3oc(C(C)C)nc3c2)cc1 | 74.2% (inactive) | – |
| CC1=NN(/C(=N\c2nnc(C)s2)Nc2ccccc2)[C@H](c2ccc(C)cc2)S1 | – | 8.28 µM (active) |
| CC(=O)Nc1cccc(-c2csc(Nc3cccc(C)n3)n2)c1 | 286% (inactive) | – |
| Cc1nnc(SCC(=O)Nc2cccc(N)c2)n1-c1ccccc1 | 0% (inactive) | – |
| C/C(=N\NC(=O)c1ccccc1F)c1ccccn1 | -28% (inactive) | – |
| CC(C)[C@@H](NC(=O)OC(C)(C)C)C(=O)NCC1CCC(C(=O)N[C@@H](Cc2ccccc2)C(=O)O)CC1 (stereo partly drawn) | -7.46% (inactive) | – |
| Cc1cccc2c1N(CC(=O)OC(C)C)C(=O)C2=O | 13.8% (inactive) | – |

| Structure (SMILES) | activity change, negative = inhibition | Potency |
| --- | --- | --- |
| COc1cccc2c(N/N=C/c3ccco3)cc(C)nc12 | 59.2% (inactive) | – |
| COc1ccc(C2=NN(C(=O)c3ccccc3C(=O)O)C(c3ccccc3O)C2)cc1 (stereo not drawn) | 8.81% (inactive) | – |
| COc1ccc(-n2c(-c3ccccc3)nc3ccccc3c2=O)cc1 | 4.43% (inactive) | – |
| CS/C(=C\C(=O)c1ccco1)Nc1ccccc1Cl | – | 8.28 µM (active) |
| COc1ccc(-c2noc(CNC(=O)C(C)Oc3ccccc3)n2)cc1 (stereo not drawn) | -23% (inactive) | – |
| CCc1ccc2c(c1)cc(CN(C(=S)Nc1ccccc1Cl)C1CC1)c1nnnn12 | – | 6.57 µM (active) |
| Cc1ccc(S(=O)(=O)Cc2cc(-c3ccc(Cl)cc3)no2)cc1 | -33.3% [at 5.75 µM] (inactive) | – |
| CC1CCN(C(=O)CCNC(=O)c2ccccc2)CC1 | 78.1% (inactive) | – |
| COCCn1c(C)cc(C(=O)CSc2nnc(C3CC3)n2C2CC2)c1C | -10.4% (inactive) | – |
| COc1ccc(C(=O)NCc2nnc(SCC(=O)NC3=NCCS3)n2C)cc1 | 10.4% (inactive) | – |
| CC(=O)C1=C(C)NC(C)=C(C(C)=O)C1c1cn(-c2ccccc2)nc1-c1cccs1 | – | 14.7 µM (active) |
| Cc1nc2ccccc2n1CC(O)c1ccccc1 (stereo not drawn) | 0.0018% (inactive) | – |
| c1ccc(-c2cnc(CN3CCN(c4ccccc4)CC3)o2)cc1 | 44.5% (inactive) | – |
| C=CCOc1c(CNn2cn[nH]c2=S)cccc1OC | 11.7% (inactive) | – |
| CCc1ccc(C(CNc2nc(C(F)(F)F)nc3ccccc23)N(C)C)cc1 (stereo not drawn) | – | 11.7 µM (active) |
| COCc1c(C(=O)N/N=C(\C)c2ccncc2)nnn1-c1nonc1N | 29.9% (inactive) | – |
| COc1ccc(S(=O)(=O)NCC(c2ccco2)N2CCOCC2)cc1 (stereo not drawn) | -6.97% (inactive) | – |
| COc1ccc(CCNS(=O)(=O)c2cc3c(cc2C)NC(=O)CO3)cc1OC | 0.0646% (inactive) | – |
| CC(C)C(=O)Nc1c2c(nn1-c1ccccc1)CSC2 | 6.94% (inactive) | – |
| Cc1cccc(N2C(=O)c3ccc(C(=O)Nc4cccc(C(=O)O)c4)cc3C2=O)c1 | 56.5% (inactive) | – |
| O=C(Nc1ccc(Br)cc1)c1cc(S(=O)(=O)Nc2ccccn2)ccc1Cl | 2.06% (inactive) | – |
| CCCn1c(=O)c(C(=O)Nc2cc(C)ccn2)c(O)c2ccccc21 | 28.3% (inactive) | – |
| O=C(NCCCc1ccccc1)C(=O)c1c[nH]c2ccccc12 | 16.7% (inactive) | – |
| COC(=O)c1ccc(-c2c(-c3ccccc3)ncc3cc(OC)c(OC)cc23)cc1 | -4.69% (inactive) | – |
| Cc1cc(C)cc(Oc2nc3c(C)cccn3c(=O)c2/C=C(\C#N)C(=O)NC2CCS(=O)(=O)C2)c1 (stereo not drawn) | – | 13.1 µM (active) |
